# Experimental data: PubChem BioAssay (NCATS)
# Inconclusive results are not listed. Entries that show only a call come without a potency. Values without a mark were called inactive. Activity calls are given as the source filed them. The call rests on the fitted dose curve; in most records, active means well fitted curve in the direction sought with a large enough effect; inconclusive means small, poorly fitted or top-dose-only effect, or another doubt; inactive means no such curve, though single readings can be large; an effect the other way counts as inactive or inconclusive.
# Assays:
# [1] = Primary qHTS for inhibitors of nuclear receptor binding SET domain protein 2 (NSD2) in an isogenic RCH-ACV NSD2 p.E1099K mutant (9B) (AID 1645876)
# [2] = Primary qHTS for inhibitors of nuclear receptor binding SET domain protein 2 (NSD2) in an RCH-ACV wild type WT cells (2C) (AID 1645877)
# Further: nearly all actives have a fitted effect of over 70% in size.
smiles,measurement,setting,value
CCC(NC(=O)CC(NC(=O)C(CO)NC(=O)C(CC)NC(=O)c1ccc[nH]1)c1ccccc1)C(=O)O (stereo unspecified),Potency,[1],inactive
same,Potency,[2],inactive
CC(=O)O[C@H]1CC[C@@]2(CI)C(=CC[C@@H]3[C@@H]2CC[C@]2(C)[C@@H]([C@H](C)CCCC(C)C)CC[C@@H]32)C1,"activity change, negative = viability loss",[1],-4.5% [at 9.23 µM]
same,"activity change, negative = cell killing",[2],-14% [at 9.23 µM]
COC1CC(OC2CCC3(C)C(=CCC4C3CCC3(C)C(C(C)O)CCC43O)C2)OC(C)C1OC1OC(C)C(OC2OC(COC3OC(COC4OC(CO)C(O)C(O)C4O)C(O)C(O)C3O)C(O)C(O)C2O)C(OC)C1O (stereo unspecified),outcome,[1],inactive [at 9.23 µM]
same,outcome,[2],inactive [at 9.23 µM]
CC(=O)O[C@H]1[C@H](C)[C@@H](O)[C@H]2[C@@H]1C=C(C(=O)O)[C@H]1C[C@@H]3[C@H]([C@H]21)[C@H]1C(=O)O[C@@H]2CC[C@@]3(C)O[C@]1(O)[C@@H]2C,Potency,[1],inactive
same,Potency,[2],inactive
O=C(c1ccc(NS(=O)(=O)c2cccc3cccnc23)cc1)N1CCN(CC2CC2)CC1,Potency,[1],inactive
same,Potency,[2],inactive
CC(C)C(C#N)O[C@@H]1O[C@H](CO[C@@H]2OC[C@](O)(CO)[C@H]2O)[C@@H](O)[C@H](O)[C@H]1O (stereo partly specified),Potency,[1],inactive
same,Potency,[2],inactive
COc1cc(-c2cccc(O)c2)cc2c1OCO2,Potency,[1],inactive
same,Potency,[2],inactive
CC1=C2CC3OC3(C)CCC3OC3(C)CC2OC1=O (stereo unspecified),Potency,[1],inactive
same,Potency,[2],inactive
C=C(C)[C@@H](C)[C@H]1O[C@]23C[C@]4(CO2)C(CCC2[C@@]5(C)CC[C@H](O[C@@H]6OC[C@H](O)[C@H](O[C@@H]7O[C@H](CO)[C@@H](O)[C@H](O)[C@H]7O)[C@H]6O[C@@H]6O[C@@H](CO)[C@H](O)[C@H]6O)C(C)(C)C5CC[C@]24C)C3[C@@](C)(O)[C@@H]1OC(C)=O (stereo partly specified),outcome,[1],inactive [at 9.23 µM]
same,outcome,[2],inactive [at 9.23 µM]
CC[C@H]1OC(=O)[C@H](C)[C@@H](O[C@H]2C[C@@](C)(OC)[C@@H](O)[C@H](C)O2)[C@H](C)[C@@H](O[C@@H]2O[C@H](C)C[C@H](N(C)C)[C@H]2O)[C@@](C)(O)C[C@@H](C)[C@@H]2N[C@@H](COCCOC)OC([C@H]2C)[C@]1(C)O,Potency,[1],inactive
same,Potency,[2],inactive
CCC/C=C/C(=O)O[C@H]1CC(C)(C)CC2[C@]13[C@H](O)O[C@@]21CCC2[C@@]4(C)CC[C@H](O[C@@H]5O[C@H](C(=O)O)[C@@H](O)[C@H](O[C@@H]6O[C@H](CO)[C@H](O)[C@H](O)[C@H]6O[C@@H]6O[C@@H](C)[C@H](O)[C@@H](O)[C@H]6O[C@@H]6OC[C@](O)(CO)[C@H]6O)[C@H]5O[C@@H]5O[C@H](CO)[C@H](O)[C@H](O)[C@H]5O)C(C)(C)C4CC[C@@]2(C)[C@]1(C)C[C@H]3OC(C)=O (stereo partly specified),"activity change, negative = viability loss",[1],-22.9% [at 9.23 µM]
same,"activity change, negative = cell killing",[2],-16.1% [at 9.23 µM]
C=C[C@@]1(C)CC(=O)C2[C@](C)(O1)[C@@H](OC(C)=O)[C@@H](O)[C@H]1C(C)(C)CCC[C@]21C (stereo partly specified),"activity change, negative = viability loss",[1],1.01% [at 9.23 µM]
same,outcome,[2],inactive [at 9.23 µM]
O=C(O[C@H]1[C@@H]2C[C@@H]3OC[C@@](O)([C@H]2[C@H](O[C@@H]2O[C@H](CO)[C@@H](O)[C@H](O)[C@H]2O)O3)[C@@H]1O)c1ccccc1,Potency,[1],inactive
same,Potency,[2],inactive
Cn1c(=O)cc(N2CCCC(N)C2)n(Cc2ccccc2C#N)c1=O (stereo unspecified),Potency,[1],inactive
same,Potency,[2],inactive
Cc1nnc(C(C)C)n1C1CC2CCC(C1)N2CC[C@H](NC(=O)C1CCC(F)(F)CC1)c1ccccc1 (stereo partly specified),Potency,[1],inactive
same,Potency,[2],inactive
COc1cc([C@H]2OC[C@]3(OC(C)=O)[C@@H](c4ccc(O[C@@H]5O[C@H](CO)[C@@H](O)[C@H](O)[C@H]5O)c(OC)c4)OC[C@H]23)ccc1O,Potency,[1],inactive
same,Potency,[2],inactive
C=C1C(=O)O[C@H]2[C@H]1[C@@H](OC(=O)C(C)CO)C[C@@]1(C)[C@H](O)CCC(=O)[C@H]21 (stereo partly specified),Potency,[1],inactive
same,Potency,[2],inactive
COC(=O)C[C@@H]1C(C(=O)O)=CO[C@@H](O[C@@H]2O[C@H](CO)[C@@H](O)[C@H](O)[C@H]2O)/C1=C\COC(=O)/C=C\c1ccccc1,Potency,[1],inactive
same,Potency,[2],inactive
CC1OC(OC2C(C)OC(OC3C(OC(=O)/C=C/c4ccc(O)cc4)C(CO)OC(OC4(COC(=O)/C=C/c5ccc(O)cc5)OC(CO)C(O)C4O)C3OC3OCC(O)(CO)C3O)C(O)C2O)C(O)C(O)C1O (stereo unspecified),"activity change, negative = viability loss",[1],-6.92% [at 9.23 µM]
same,"activity change, negative = cell killing",[2],-11.9% [at 9.23 µM]
O=C(/C=C/c1c(C(=O)O)[nH]c2cc(Cl)cc(Cl)c12)Nc1ccccc1,Potency,[1],inactive
same,Potency,[2],inactive
C[C@]1(O)CC[C@@H]2C(C(=O)O)=CO[C@@H](O[C@@H]3O[C@H](COC(=O)c4ccc(O)cc4)[C@@H](O)[C@H](O)[C@H]3O)[C@@H]21,Potency,[1],inactive
same,Potency,[2],inactive
CC1(C)CC[C@]2(C(=O)O)CC[C@]3(C)C(=CCC4[C@@]5(C)C[C@@H](O)[C@H](O)C(C)(C)C5CC[C@]43C)[C@@H]2[C@@H]1O (stereo partly specified),Potency,[1],inactive
same,Potency,[2],inactive
C[C@H]1CC[C@@]2(OC1)O[C@H]1CC3C4CC=C5C[C@H](O)C[C@@H](O[C@@H]6O[C@@H](C)[C@H](O)[C@@H](O)[C@H]6O[C@@H]6O[C@@H](C)[C@H](O)[C@@H](O)[C@H]6O)[C@]5(C)C4CC[C@]3(C)[C@H]1[C@@H]2C (stereo partly specified),Potency,[1],inactive
same,Potency,[2],inactive
